For test [1], the target named is Tyrosine-protein kinase CSK (Homo sapiens) (UniProt P41240). The conditions noted are these: at 1 µM.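 Note: each value is an averaged inhibition reading.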
Test [2] has as its target T1, Discoidin domain-containing receptor 2 (Homo sapiens) (UniProt Q16832).
T1 sequence (whole entry): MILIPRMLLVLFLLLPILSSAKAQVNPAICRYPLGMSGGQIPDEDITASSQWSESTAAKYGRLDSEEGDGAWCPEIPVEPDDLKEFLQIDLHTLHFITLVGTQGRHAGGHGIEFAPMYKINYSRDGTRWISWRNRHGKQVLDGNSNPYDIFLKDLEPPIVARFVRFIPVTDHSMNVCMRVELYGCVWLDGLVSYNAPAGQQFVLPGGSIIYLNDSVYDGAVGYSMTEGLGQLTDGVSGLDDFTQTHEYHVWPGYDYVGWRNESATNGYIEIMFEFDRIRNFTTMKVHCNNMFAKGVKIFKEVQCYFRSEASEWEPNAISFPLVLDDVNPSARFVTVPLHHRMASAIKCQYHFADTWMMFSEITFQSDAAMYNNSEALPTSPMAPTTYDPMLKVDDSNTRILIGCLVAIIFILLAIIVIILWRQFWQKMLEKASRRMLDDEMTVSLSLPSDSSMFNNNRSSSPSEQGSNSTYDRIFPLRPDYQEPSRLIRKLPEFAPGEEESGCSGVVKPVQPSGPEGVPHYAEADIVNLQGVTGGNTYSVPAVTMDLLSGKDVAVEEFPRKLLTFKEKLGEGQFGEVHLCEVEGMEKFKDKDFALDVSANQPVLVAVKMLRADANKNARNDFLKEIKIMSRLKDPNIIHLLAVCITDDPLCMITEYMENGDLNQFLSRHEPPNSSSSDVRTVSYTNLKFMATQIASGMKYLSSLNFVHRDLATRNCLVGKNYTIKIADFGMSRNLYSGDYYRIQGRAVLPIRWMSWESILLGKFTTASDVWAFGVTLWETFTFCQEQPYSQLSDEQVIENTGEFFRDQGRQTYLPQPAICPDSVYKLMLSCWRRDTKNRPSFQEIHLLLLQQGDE
Conditions: at 0.1 µM.

In test [3] the target is T1, Discoidin domain-containing receptor 2 (Homo sapiens). Conditions: at 1 µM.
Test [4] has as its target Epidermal growth factor receptor (Homo sapiens) (UniProt P00533). The conditions noted are these: at 0.1 µM.
The target is the same in test [5]. The conditions noted are these: at 1 µM.
For test [6], the system named is Epidermal growth factor receptor (Homo sapiens), P00533 [L858R]. Conditions: at 0.1 µM.
Test [7] has the same test system. Conditions: at 1 µM.
In test [8] the test system is Epidermal growth factor receptor (Homo sapiens), P00533 [L861Q]. Conditions: at 0.1 µM.
For test [9] the test system is unchanged. Conditions: at 1 µM.
The test system of test [10] is Epidermal growth factor receptor (Homo sapiens), P00533 [T790M]. Conditions: at 0.1 µM.
The test system is the same in test [11]. The conditions noted are these: at 1 µM.
In test [12] the test system is Epidermal growth factor receptor (Homo sapiens), P00533 [L858R,T790M]. Conditions: at 0.1 µM.
Test [13] shares this test system. The conditions noted are these: at 1 µM.
The target of test [14] is Ephrin type-A receptor 2 (Homo sapiens) (UniProt P29317). Conditions: at 0.1 µM.
The target is the same in test [15]. The conditions noted are these: at 1 µM.
Test [16] concerns the target T2, Ephrin type-A receptor 3 (Homo sapiens) (UniProt P29320).
T2 sequence (whole entry): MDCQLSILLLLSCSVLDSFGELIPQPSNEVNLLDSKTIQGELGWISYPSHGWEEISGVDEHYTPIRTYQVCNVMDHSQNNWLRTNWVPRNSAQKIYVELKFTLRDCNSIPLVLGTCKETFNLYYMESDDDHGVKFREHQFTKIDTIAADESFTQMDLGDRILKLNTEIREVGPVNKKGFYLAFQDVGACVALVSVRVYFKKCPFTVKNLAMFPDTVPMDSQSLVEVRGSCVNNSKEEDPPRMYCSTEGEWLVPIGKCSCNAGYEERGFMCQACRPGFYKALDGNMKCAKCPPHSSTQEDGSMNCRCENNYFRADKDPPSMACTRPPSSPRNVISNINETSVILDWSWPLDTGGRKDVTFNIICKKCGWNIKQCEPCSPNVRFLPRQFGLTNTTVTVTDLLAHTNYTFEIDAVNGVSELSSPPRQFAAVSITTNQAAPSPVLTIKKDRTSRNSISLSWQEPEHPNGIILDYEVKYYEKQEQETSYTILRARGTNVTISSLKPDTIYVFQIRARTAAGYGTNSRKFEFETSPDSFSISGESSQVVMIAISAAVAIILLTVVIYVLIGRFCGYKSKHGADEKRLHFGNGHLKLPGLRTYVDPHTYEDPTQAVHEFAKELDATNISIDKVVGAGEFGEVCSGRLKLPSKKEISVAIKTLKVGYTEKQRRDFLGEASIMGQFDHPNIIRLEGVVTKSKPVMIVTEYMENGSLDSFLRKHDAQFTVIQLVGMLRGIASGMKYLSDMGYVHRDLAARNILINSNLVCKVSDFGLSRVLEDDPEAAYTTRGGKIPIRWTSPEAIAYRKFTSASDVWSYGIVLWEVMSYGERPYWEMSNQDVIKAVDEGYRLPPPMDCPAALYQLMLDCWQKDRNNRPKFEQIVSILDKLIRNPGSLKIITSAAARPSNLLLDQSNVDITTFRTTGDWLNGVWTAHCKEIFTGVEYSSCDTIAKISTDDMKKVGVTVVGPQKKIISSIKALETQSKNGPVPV
Conditions: at 0.1 µM.

Test [17] has as its target T2, Ephrin type-A receptor 3 (Homo sapiens). Conditions: at 1 µM.
The target of test [18] is Ephrin type-A receptor 4 (Homo sapiens) (UniProt P54764). Conditions: at 0.1 µM.
The target is the same in test [19]. Conditions: at 1 µM.
Test [20] concerns the target T3, Ephrin type-B receptor 2 (Homo sapiens) (UniProt P29323).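 Note: reported as mean inhibition of EPHB2, from the GSK PKIS dataset.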
T3 sequence (whole entry): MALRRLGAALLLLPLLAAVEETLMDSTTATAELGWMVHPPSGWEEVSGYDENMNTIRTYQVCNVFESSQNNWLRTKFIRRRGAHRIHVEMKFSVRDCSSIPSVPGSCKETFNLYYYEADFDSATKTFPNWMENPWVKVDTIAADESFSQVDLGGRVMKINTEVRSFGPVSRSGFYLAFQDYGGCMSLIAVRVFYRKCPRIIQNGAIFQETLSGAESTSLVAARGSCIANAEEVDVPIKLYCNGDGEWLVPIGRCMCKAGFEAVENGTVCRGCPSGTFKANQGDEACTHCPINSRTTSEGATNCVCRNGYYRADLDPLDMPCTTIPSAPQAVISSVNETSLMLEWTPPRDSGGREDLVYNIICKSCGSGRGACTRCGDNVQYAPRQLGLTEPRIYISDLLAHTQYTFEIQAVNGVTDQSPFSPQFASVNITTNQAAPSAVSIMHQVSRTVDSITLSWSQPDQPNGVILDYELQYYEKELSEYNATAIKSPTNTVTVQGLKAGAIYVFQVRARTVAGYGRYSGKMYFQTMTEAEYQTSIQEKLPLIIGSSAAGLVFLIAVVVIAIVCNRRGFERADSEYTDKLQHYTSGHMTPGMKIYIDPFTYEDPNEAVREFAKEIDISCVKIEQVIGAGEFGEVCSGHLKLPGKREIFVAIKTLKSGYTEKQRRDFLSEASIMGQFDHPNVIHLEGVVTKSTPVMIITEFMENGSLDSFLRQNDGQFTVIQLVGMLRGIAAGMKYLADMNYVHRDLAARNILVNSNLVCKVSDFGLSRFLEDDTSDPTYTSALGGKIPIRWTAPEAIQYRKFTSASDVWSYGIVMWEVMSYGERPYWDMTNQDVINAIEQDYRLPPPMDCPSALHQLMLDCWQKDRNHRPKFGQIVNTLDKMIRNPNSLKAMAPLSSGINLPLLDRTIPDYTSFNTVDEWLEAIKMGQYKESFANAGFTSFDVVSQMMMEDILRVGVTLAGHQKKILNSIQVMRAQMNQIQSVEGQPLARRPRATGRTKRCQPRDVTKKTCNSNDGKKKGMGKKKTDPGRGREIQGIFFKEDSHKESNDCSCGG
The conditions noted are these: at 0.1 µM.

Chain of Epidermal growth factor receptor (Homo sapiens), P00533 [T790M] (P00533 whole entry T790M): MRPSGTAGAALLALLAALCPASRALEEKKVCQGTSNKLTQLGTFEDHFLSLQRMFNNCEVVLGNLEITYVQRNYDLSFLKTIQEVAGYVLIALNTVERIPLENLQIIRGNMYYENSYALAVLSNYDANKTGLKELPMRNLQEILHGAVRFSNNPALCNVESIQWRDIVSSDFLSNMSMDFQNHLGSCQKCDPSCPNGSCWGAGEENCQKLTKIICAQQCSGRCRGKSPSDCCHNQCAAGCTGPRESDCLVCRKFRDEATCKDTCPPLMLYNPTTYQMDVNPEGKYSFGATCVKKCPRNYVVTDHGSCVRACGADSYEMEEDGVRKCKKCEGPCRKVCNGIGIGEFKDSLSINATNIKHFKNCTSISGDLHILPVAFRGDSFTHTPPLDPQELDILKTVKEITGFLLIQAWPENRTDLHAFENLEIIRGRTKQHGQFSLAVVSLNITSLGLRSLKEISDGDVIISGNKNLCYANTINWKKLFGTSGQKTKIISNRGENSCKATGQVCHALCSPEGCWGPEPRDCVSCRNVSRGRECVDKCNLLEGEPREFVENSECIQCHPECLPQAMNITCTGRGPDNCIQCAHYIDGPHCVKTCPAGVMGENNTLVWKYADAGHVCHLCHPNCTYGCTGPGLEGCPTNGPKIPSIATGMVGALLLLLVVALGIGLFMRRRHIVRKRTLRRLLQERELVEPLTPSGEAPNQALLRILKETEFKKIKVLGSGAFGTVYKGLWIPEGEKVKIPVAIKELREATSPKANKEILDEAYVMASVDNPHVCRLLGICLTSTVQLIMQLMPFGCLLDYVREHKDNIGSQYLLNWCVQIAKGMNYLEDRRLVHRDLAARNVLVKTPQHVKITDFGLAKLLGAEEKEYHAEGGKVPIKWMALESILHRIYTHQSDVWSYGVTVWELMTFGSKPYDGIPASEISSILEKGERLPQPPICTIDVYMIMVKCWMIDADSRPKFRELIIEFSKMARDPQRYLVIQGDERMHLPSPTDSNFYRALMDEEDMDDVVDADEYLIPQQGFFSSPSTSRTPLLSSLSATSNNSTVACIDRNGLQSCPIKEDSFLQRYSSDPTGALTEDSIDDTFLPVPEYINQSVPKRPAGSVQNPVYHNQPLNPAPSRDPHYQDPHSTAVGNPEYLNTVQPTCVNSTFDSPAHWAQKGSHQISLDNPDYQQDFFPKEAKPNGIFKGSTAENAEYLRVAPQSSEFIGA
Chain of Epidermal growth factor receptor (Homo sapiens), P00533 [L861Q] (P00533 whole entry L861Q): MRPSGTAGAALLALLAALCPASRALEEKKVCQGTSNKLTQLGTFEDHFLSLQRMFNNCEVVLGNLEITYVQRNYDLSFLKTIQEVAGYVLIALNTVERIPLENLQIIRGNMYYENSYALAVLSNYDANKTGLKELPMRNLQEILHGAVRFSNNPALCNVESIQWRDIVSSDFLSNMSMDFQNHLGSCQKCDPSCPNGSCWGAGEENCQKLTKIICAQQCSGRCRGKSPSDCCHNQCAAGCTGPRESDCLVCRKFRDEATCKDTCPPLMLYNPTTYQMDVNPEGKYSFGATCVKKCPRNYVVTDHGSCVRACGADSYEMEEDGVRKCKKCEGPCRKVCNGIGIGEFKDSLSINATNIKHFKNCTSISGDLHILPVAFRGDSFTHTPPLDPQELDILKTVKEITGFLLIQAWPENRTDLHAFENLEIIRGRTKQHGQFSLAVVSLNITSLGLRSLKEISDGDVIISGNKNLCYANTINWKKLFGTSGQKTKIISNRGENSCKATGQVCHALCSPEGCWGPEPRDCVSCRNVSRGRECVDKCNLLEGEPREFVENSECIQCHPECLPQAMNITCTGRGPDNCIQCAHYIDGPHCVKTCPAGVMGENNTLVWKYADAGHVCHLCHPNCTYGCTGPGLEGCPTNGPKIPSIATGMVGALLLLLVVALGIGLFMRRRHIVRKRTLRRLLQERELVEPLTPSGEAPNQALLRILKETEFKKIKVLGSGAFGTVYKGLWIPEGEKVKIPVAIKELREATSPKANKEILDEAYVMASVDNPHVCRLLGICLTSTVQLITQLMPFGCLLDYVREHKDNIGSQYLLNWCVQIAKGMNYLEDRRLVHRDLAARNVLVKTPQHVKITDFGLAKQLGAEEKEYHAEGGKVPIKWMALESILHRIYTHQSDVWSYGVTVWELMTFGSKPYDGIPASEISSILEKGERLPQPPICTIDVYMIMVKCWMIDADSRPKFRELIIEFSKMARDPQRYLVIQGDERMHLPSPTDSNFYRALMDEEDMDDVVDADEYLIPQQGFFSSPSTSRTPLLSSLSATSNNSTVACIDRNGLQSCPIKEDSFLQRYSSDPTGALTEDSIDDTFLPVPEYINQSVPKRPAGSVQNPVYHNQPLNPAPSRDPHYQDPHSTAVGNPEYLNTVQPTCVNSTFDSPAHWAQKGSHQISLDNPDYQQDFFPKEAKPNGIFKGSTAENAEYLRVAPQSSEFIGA
Chain of Epidermal growth factor receptor (Homo sapiens), P00533 [L858R,T790M] (P00533 whole entry T790M/L858R, looked up): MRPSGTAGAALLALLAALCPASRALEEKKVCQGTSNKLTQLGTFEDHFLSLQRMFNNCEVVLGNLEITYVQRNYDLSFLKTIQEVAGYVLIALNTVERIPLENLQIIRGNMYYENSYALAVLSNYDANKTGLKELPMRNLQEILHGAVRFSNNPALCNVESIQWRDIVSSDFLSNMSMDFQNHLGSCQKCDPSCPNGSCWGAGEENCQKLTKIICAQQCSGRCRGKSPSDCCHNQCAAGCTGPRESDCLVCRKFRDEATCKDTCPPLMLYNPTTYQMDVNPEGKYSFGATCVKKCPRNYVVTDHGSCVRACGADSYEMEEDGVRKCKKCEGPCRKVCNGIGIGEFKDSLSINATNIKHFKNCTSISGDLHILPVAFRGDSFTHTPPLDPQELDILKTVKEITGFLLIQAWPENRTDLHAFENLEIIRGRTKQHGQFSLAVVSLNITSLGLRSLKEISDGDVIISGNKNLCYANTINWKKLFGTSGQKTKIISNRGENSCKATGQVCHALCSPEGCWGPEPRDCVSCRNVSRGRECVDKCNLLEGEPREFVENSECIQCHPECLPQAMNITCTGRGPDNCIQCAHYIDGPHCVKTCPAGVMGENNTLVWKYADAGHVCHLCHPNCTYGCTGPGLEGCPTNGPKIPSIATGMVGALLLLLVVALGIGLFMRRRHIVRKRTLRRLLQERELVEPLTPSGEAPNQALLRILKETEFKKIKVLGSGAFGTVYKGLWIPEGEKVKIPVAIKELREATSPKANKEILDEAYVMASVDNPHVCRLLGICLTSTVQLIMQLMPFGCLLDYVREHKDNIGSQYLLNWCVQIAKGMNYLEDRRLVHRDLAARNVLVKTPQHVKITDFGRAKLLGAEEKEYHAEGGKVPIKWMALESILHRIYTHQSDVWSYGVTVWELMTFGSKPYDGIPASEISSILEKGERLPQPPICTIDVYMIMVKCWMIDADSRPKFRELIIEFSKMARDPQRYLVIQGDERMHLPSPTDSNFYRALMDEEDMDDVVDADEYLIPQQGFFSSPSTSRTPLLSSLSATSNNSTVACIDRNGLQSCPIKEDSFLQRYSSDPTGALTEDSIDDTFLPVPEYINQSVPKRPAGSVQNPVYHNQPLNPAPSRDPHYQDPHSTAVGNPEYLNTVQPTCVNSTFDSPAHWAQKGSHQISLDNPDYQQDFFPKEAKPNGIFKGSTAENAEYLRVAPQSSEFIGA
Chain of Ephrin type-A receptor 2 (Homo sapiens) (P29317 whole entry): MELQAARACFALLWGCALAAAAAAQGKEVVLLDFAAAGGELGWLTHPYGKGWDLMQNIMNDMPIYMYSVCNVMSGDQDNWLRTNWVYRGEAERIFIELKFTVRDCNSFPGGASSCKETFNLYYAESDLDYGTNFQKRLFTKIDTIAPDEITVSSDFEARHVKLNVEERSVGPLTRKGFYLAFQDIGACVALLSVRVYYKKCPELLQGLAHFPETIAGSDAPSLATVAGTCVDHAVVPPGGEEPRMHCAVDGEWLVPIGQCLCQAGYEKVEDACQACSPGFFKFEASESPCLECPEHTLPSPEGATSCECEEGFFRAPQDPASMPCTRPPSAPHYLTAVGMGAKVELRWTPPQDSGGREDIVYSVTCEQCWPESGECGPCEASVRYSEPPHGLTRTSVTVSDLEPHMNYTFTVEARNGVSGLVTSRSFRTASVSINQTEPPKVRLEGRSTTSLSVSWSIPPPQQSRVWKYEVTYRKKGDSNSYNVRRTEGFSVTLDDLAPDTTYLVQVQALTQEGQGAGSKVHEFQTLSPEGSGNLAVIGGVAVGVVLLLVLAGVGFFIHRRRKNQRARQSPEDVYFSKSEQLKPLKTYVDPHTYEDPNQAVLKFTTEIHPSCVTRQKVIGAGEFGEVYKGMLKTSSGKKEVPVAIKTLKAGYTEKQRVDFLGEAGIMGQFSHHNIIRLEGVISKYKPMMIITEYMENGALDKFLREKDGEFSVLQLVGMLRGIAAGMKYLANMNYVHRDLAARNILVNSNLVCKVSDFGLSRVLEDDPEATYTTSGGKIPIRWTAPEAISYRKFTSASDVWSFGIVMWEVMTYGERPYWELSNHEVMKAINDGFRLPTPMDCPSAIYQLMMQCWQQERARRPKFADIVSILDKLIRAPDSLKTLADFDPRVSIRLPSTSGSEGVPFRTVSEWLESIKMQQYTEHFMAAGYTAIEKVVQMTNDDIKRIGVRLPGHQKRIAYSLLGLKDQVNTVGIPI
Chain of Tyrosine-protein kinase CSK (Homo sapiens) (P41240 2-450 limits assumed): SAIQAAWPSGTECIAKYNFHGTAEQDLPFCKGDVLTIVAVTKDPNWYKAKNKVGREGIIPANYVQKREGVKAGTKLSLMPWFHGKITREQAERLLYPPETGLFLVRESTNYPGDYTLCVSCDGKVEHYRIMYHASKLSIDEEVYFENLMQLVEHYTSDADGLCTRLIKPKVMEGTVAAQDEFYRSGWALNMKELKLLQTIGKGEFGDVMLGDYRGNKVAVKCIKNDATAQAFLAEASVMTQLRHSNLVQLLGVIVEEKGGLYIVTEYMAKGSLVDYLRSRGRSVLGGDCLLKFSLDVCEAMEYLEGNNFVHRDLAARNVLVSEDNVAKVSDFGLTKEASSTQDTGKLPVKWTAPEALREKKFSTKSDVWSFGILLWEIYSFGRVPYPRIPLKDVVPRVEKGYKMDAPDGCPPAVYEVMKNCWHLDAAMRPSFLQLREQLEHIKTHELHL

By inhibition is commonly meant the drop in the measured response relative to a control, in per cent. As to `CCc1ccc(Oc2nccc(-c3c(-c4ccc(F)cc4)ncn3C3CCNCC3)n2)cc1`, the inhibition stood at 10.3% in [1]; 1.91% in [2]; 3.52% in test [3]; 2.21% in [4]; 7.66% in test [5]; 3.05% in test [6]. The inhibition in test [7] amounted to 15.9%; in test [8], 1.97%; in test [9], 5.92%; in test [10], 0.57%; in test [11], 4.64%; in [12], 0.15%. For the same compound, the inhibition in [13] is 8.07%; in test [14], 0.72%; in test [15], -0.17%; in test [16] it was 4.68%; in test [17] it was 4.67%; in test [18], 9.41%. The inhibition was found to be 10.6% in test [19] and 4.76% in test [20].

As for `CN(c1ccc(NC(=O)Nc2c(Cl)cccc2Cl)cc1)c1ccnc(Nc2cccc(CS(C)(=O)=O)c2)n1`, the inhibition was 19.5% in [1]; 11.1% in test [2]; 26.9% in test [3]; 2.38% in test [4]; 5.8% in test [5]; 1.91% in test [6]. Moreover, the inhibition in test [7] is 8.57%; in test [8] it was 4.35%; in [9] it was 7.45%; in [10] it was 1.27%; in [11], 2.21%; in test [12], 2.48%. Moreover, the inhibition in test [13] came out at 3.18%; in [14], 3.5%; in [15], 7.74%; in test [16], 7.33%; in test [17], 7.13%; in test [18], 10.6%. Further, the figures for the inhibition in [19] and in [20] were 33.8% and 4.12%, respectively.

Regarding `NS(=O)(=O)c1ccc(Nc2cc(-c3ccc(O)c(F)c3)n[nH]2)cc1`, the inhibition in test [1] was -6.35%; in [2] it was -0.38%; in [3], 18.8%; in test [4], 0.49%; in test [5], 3.68%; in test [6], -2.81%. Further, the inhibition in test [7] was -2%; in test [8] it was -1.84%; in test [9], 0.29%; in test [10], -1.07%; in [11], -0.95%; in test [12], -2.9%. Further, the inhibition in [13] is -4.28%; in test [14], -1.33%; in test [15], -1.33%; in test [16] it was -4.5%; in test [17], -0.8%; in test [18], -6.46%. Also, the inhibition in test [19] is -5.56%; in [20] it was -3.09%.

On to `CCS(=O)(=O)c1ccc(OC)c(Nc2ncc(-c3ccccc3Cl)o2)c1`, for which the inhibition is 1.96% in [1]; 3.73% in [2]; 8.46% in test [3]; -0.49% in [4]; 0.66% in [5]; -1.25% in test [6]. Besides, the inhibition in test [7] is 7.46%; in test [8], 2.33%; in test [9], 1.22%; in test [10], 1.78%; in [11], 3.29%; in [12], -1.69%. For the same compound, the inhibition in test [13] was -0.03%; in test [14] it was 1.32%; in test [15], 1.73%; in [16], 5.46%; in test [17], 4.36%; in [18], 5.58%. The inhibition was determined as 9.33% in [19] and 4.99% in test [20].

`COc1ccc(-c2ccc3c(NC(=O)C4CC4)n[nH]c3n2)cc1`: the inhibition in test [1] is 4.87%; in test [2], 0.86%; in [3], 0.84%; in test [4], 0.14%; in [5], 0.71%; in test [6] it was -1.64%. In addition, the inhibition in test [7] was 3.91%; in [8], -0.19%; in test [9], 2.45%; in test [10] it was -0.2%; in [11] it was 4.06%; in [12], -0.83%. In addition, the inhibition in test [13] worked out at 5.32%; in [14] it was 0.96%; in test [15] it was 0.05%; in [16], 2.4%; in test [17], 3.41%; in test [18], 6.38%. The figures for the inhibition in test [19] and in test [20] were 10.4% and 1.78%, respectively.

With `O=C1NC(=O)C(c2cccc(Cl)c2)=C1Nc1ccc(Cl)c(C(=O)O)c1`, the inhibition in test [1] came out at 1.91%; in test [2] it was 3.06%; in test [3], 4.88%; in test [4], 1.44%; in [5], 2.17%; in [6] it was 1.51%. Also, the inhibition in [7] stood at 5.24%; in test [8], 1.41%; in test [9], 2.94%; in [10], 1%; in [11] it was 4.13%; in test [12] it was 0.67%. Also, the inhibition in test [13] worked out at 2.52%; in [14] it was 0.74%; in test [15], 0.86%; in [16] it was 5.42%; in test [17], 4.05%; in test [18] it was 8.74%. Further, the inhibition in [19] was determined as 7.75%; in test [20], 5.83%.

The values above are taken from ChEMBL document CHEMBL1961873, “Compounds: GSK PKIS; Assays: Nanosyn kinase panel” (2012).
